# Compound activity from PubChem BioAssay.
# Mdm2 MdmX PPI: inhibitors of human Mdm2/MdmX interaction | 330,000 tested, 3% active | O15151+Q00987 | SaOS-2 split-luciferase Mdm2/MdmX complementation, luminescence | AID 485346 | inhibition, % at 8 µM;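 active = inhibition of at least 50% at 8 µM in the primary screen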
# MPTP block: inhibitors of mitochondrial permeability transition pore. isolated mouse mitochondria, Ca2+ swelling absorbance, 30 min. inhibition, % at 10 µM. 360,000 tested, 1.4% active;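 active = inhibition of 50% or more, scaled per plate between neutral and stimulator controls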;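 note: 0% = DMSO wells given calcium and 100% = 1 mM EGTA wells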
# Calb FLC: affects C. albicans growth with fluconazole | C. albicans CaCi-2 (fluconazole-resistant clinical isolate) + fluconazole, Alamar Blue growth, 48 h | growth inhibition, % (test concentration not listed) | 300,000 tested, 0.57% active;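 active = growth inhibition above about 58% in most replicates, limit read from the data, passing the limit was not always enough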;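 note: all wells also contain fluconazole at 8 µg/ml as a sub-toxic cotreatment; 0% = median of DMSO wells and 100% = median of geldanamycin control wells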
# SKKanGAS inh: inhibitors of SKKanGAS S. pyogenes growth in kanamycin (SK-promoter or general growth effect). 300,000 tested, 1.3% active. BacTiter-Glo, 6 h. inhibition, % at 7.5 µM;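 active = mean replicate score, as percent of positive control median, at least 50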;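 note: strain carries kanamycin resistance gene driven by streptokinase promoter and grows in 40 µg/ml kanamycin; loss of luminescence reflects streptokinase promoter inhibition or plain growth inhibition; 0% = median of DMSO wells and 100% = positive control at its reference dose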
# Beta cell apopt: blocks beta cell apoptosis. protection from apoptosis, % (concentration not given with the values). INS-1E cytokine-induced death, ATP luminescence, 48 h; percent of positive-control rescue, neutral wells zero. 300,000 tested, 0.8% active;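 active = Every replicate reaches about 75%, or at least half do and their mean reaches it too, limit read from the data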;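 note: 0% = cytokine-treated negative control wells and 100% = positive control rescue; higher means more ATP so stronger rescue from cytokine killing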
# CSC inhib: cancer stem cell inhibition; cancer stem cell-like cells viability, luminescence; inhibition, % at 7.5 µM; 300,000 tested, 1.1% active; in the data active = inhibition above about 75%; tested in HMLE shEcad cells
# Mdm2-MdmX conf: human Mdm2/MdmX binding inhibition, confirmed; inhibition, % at 8 µM; 10,000 tested, 55% active; luminescent assay; AID 489028; shares compounds with Mdm2 MdmX PPI; in the data active = inhibition above about 40%
# Full FLuc ctr: counter-screen for Mdm2/MdmX inhibitors: full-length luciferase; shares compounds with Mdm2 MdmX PPI; SaOS-2 full-length luciferase counterscreen, luminescence; inhibition, % at 8 µM; 6,200 tested, 77% active; AID 504607;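 active = mean inhibition at 8 µM reaching about 37%, which flags the compound as non-specific, limit read from the data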;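 note: p53-null SaOS-2 cells with luciferase driven by a doxycycline-inducible promoter; compound on cells about two nights before reading with doxycycline added after day one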
# Rh123 counter: Rhodamine 123 counter-screen of mitochondrial pore hits. shares compounds with MPTP block. 5,000 tested, 78% active. inhibition, % at 10 µM. isolated mitochondria, membrane potential, Rhodamine 123 fluorescence; in the data active = inhibition above about 22%;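 note: 0% = DMSO vehicle and 100% = positive control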
# MPTP abs DR: dose response confirmation of mitochondrial permeability transition pore inhibitors | shares compounds with MPTP block | isolated mitochondria swelling, absorbance | IC50, µM | 780 tested, 58% active | AID 651561; in the data active = IC50 below about 20 µM
# MPTP counter DR: counter-screen for mitochondrial permeability transition pore inhibitors, dose response; 780 tested, 49% active; shares compounds with MPTP block; isolated mitochondria counterscreen, fluorescence read-out; IC50, µM; AID 651564; in the data active = IC50 below about 80 µM
# The depositor's hits bear a star; i = inactive; ? = inconclusive; . = no result shown; + = active, no number. Sampled rows, rich in hits. Any-hit rate of the full collection: about 5.4%.
SMILES,Mdm2 MdmX PPI,MPTP block,Calb FLC,SKKanGAS inh,Beta cell apopt,CSC inhib,Mdm2-MdmX conf,Full FLuc ctr,Rh123 counter,others
C/C(=N\NC1=NCCN1)c1ccc(N)c([N+](=O)[O-])c1,-2,-2,5,1,-1,-2,.,.,.,
CCC(=O)Nc1nc2ccc(NC(C)=O)cc2s1,17,-1,-14,-5,0,-3,.,.,.,
O=C(Nc1ccccc1Cc1ccccc1)c1ccccc1NS(=O)(=O)c1ccc(Cl)s1,93*,64*,?,117*,47,+,92*,21,51*,
Cc1cc(C(=O)Nc2cccc3ccccc23)c(C)o1,10,0,-2,0,-3,-8,.,.,.,
CC(C)(c1ccccc1)c1ccc(OCCCNCCO)cc1,54*,94*,.,2,.,5,37,.,-9,MPTP abs DR=5.9*;MPTP counter DR=>80
Cc1ccccc1NS(=O)(=O)c1ccc(NC(=O)CSCc2ccc(Br)cc2)cc1,12,20,33,6,-11,20,.,.,.,
CCN(CC)S(=O)(=O)c1cc([N+](=O)[O-])ccc1NNC(=O)Nc1ccc(Cl)c(Cl)c1,91*,102*,-7,48,113*,-24,93*,52*,76*,
Fc1ccc([C@@H]2CCNC[C@H]2COc2ccc3c(c2)OCO3)cc1,51*,98*,-19,4,.,6,34,56*,-11,
CCN(CC)c1ccc2cc(C(=O)NNC(=O)c3ccc(S(=O)(=O)N4CCCCC4)cc3)c(=O)oc2c1,.,3,43,22,2,8,.,.,.,
C=CCOC(=O)C1=C(C)NC(SCC(=O)Nc2ccc(C)c(Cl)c2)=C(C#N)C1c1ccco1 (configuration not stated),63*,72*,1,6,5,-2,51*,46*,77*,
Cc1c(C(=O)NCCCN2CCCC2=O)oc2ccc(S(=O)(=O)N3CCOCC3)cc12,1,-2,.,.,-6,-13,.,.,.,
COc1ccc(N2CCN(CC(O)COc3cc(C)ccc3C)CC2)cc1 (configuration not stated),-16,1,2,-2,-2,12,.,.,.,
CC(C)(C)C(=O)Nc1nnc(SCC(=O)NCc2ccco2)s1,5,1,3,-4,-2,0,.,.,.,
Oc1nc(Nc2ccc(Cl)cc2Cl)sc1/C=C1\C=Nc2ccccc21,86*,96*,-10,115*,.,0,34,.,58*,
N#C/C(=C\Nc1ccc2c(c1)OCCO2)c1nc(-c2ccccc2)cs1,49,-2,5,6,-1,36,.,.,.,
CCCC[C@@H](CNC)NC[C@H](NCCCCC1CCCCC1)C(C)C,98*,90*,-5,9,.,-25,43*,65*,-23,MPTP abs DR=6.8*;MPTP counter DR=>80
N#Cc1c(NC(=O)CSc2ncn[nH]2)sc2c1CCCC2,34,6,40,-8,-3,15,.,.,.,
O=C(Nc1ccc(Cl)c(Cl)c1)Nc1nnc(CC2=CCCCC2)s1,89*,89*,-11,2,84*,31,27,.,11,MPTP abs DR=3.5*;MPTP counter DR=<2.5*
CN(C(=O)c1ccc2c(=O)n3c(nc2c1)CCCCC3)c1cccc(Cl)c1,1,1,-1,11,-3,-17,.,.,.,
Cc1nc2ccccn2c(=O)c1CCN1CCC(C(=O)c2ccc(F)cc2)CC1,-1,-4,-6,-1,-5,7,.,.,.,
COC(=O)c1sc(NC(=O)c2cc(-c3ccccc3)nc3ccccc23)c(C#N)c1C,95*,66*,1,26,61,0,92*,35,70*,
